Laboratory results published in PubChem BioAssay AID1002 (National Center for Advancing Translational Sciences (NCATS), 2008).
The source made the active and inactive calls.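 How the source made its calls: active means compound given an inhibitor call from its dose-response curve against AmpC beta-lactamase with detergent added; inactive means the rest.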

These compounds were tested against Beta-lactamase (Escherichia coli (strain K12)) (UniProt P00811) (assay: Confirmation Concentration-Response Assay for Inhibitors of AmpC Beta-Lactamase (assay with detergent)). Settings: purified AmpC, nitrocefin absorbance 480 nm, 0.01% Triton.
Sequence of Beta-lactamase (Escherichia coli (strain K12)) (P00811 whole entry, looked up): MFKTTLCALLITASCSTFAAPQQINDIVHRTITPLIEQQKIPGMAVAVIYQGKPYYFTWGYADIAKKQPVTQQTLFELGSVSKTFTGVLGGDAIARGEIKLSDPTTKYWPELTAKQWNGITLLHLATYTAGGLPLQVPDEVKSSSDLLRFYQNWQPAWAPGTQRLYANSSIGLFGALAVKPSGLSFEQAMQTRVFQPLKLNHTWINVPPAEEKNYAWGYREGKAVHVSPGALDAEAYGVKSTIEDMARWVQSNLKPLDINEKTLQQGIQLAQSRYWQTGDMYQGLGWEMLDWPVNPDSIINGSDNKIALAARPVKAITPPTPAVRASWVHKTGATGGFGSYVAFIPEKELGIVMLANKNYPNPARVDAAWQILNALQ
Experimental: NIH Molecular Libraries Screening Centers Network [MLSCN] NIH Chemical Genomics Center [NCGC] MLSCN Grant: MH079825-01 Assay Provider: Shoichet, Brian K. This aggregation profiling approach exploits the sensitivity of aggregate formation to detergent. Inhibition of b-lactamase is measured in the presence and absence of 0.01% Triton X-100 (Feng 2007). This particular assay is a confirmation of previous qHTS (Inglese, 2006), Pubchem AID 584, assay with presence of 0.01% Triton X-100. For a related assay without detergent, see AID 585. Compounds that inhibit only in the absence of detergent are considered likely promiscuous aggregators. In this confirmation assay, AmpC activity was measured by following the absorbance at 480 nm. Nitrocefin is a chromogenic substrate: while nitrocefin is yellow (lmax 390 nm), the product of its hydrolysis is red (lmax 486 nm, 17,000 M-1). AmpC beta-lactamase was provided by Prof Brian Shoichet's lab, UCSF.
Buffer: 1. 20 mM phosphate buffer, pH 7.0, 0.01 % Triton X-100 2. Reagents/Controls. 3. Buffer in row 32 as negative control (no enzyme). 4. 3 nM AmpC final concentration in rows 1-31. Assay Steps: Six uL of reagents were dispensed to 1536-well Greiner black clear bottom plates. Compounds (23 nL) were transferred via Kalypsys PinTool. The plates were incubated for 15 min at room temperature, and then 2 uL of 800 uM solution of nitrocefin was added to start the reaction. The plates were immediately transferred to and read every 20 seconds for 3 minutes on ViewLux (Perkin-Elmer) High-throughput CCD imager using 480 nm absorbance protocol.

Potency, active:
Cc1ccccc1CS(=O)(=O)c1nnc([C@H](CC(C)C)NC(=O)OC(C)(C)C)o1 11 µM
CC(C)(C)OC(=O)N[C@@H](Cc1ccccc1)c1nnc(S(=O)(=O)Cc2cccc(F)c2)o1 15 µM
COC(=O)CS(=O)(=O)c1nnc([C@H](Cc2ccccc2)NC(=O)OC(C)(C)C)o1 9.4 µM
CC(C)[C@H](NC(=O)OC(C)(C)C)c1nnc(S(=O)(=O)Cc2c(F)cccc2Cl)o1 1.8 µM
CC[C@@H](C)[C@H](NC(=O)OC(C)(C)C)c1nnc(S(=O)(=O)Cc2cc(C)ccc2C)o1 10 µM
CC(C)C[C@H](N)c1nnc(S(=O)(=O)Cc2cccc(F)c2)o1 8.6 µM
CC(C)(C)OC(=O)N[C@@H](Cc1ccccc1)c1nnc(S(=O)(=O)Cc2ccccc2)o1 16 µM
CCC(C)[C@@H](NC(=O)OC(C)(C)C)c1nnc(S(=O)(=O)Cc2cccc(C)c2)o1 (some centres undefined) 10 µM
CC(C)(C)OC(=O)NCCc1nnc(S(=O)(=O)Cc2ccc(Cl)cc2Cl)o1 0.066 µM
